The supplement of paper PMC10498489
In all, about 2,300 compounds went through this assay and about 330 (14%) showed activity.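 The calls were made as follows: active = median modified Z-score above 1.96; inactive = 1.96 or below.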 A selection follows.

tested on: HepG2 Srxn1-GFP reporter cells (+30 nM CDDO-Me); experiment: Srxn1-GFP intensity median modified Z-score relative to plate median; higher = stronger NRF2 / oxidative stress reporter activation, active = hit call of the paper; details: 10 µM; exposure time: 24h
Method in brief: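 HepG2 Srxn1-GFP BAC reporter cells were seeded at 20,000 per well in 96-well plates and co-exposed for 24 h to compound at 10 μM and an NRF2 activator at 30 nM, with DMSO at ≤0.1%, in three replicate plates. Cells were fixed with formaldehyde, stained with Hoechst and imaged by confocal microscopy, and cytoplasmic GFP was measured per cell, with images holding under 100 cells discarded. The reported value is the median over replicates of each plate's modified Z-score of GFP intensity. For this score, scaling used 1.4826 × median absolute deviation.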

| SMILES | Srxn1-GFP intensity median modified Z-score |
| --- | --- |
| CC(NC(C)(C)C)C(=O)c1cccc(Cl)c1 (centres undefined) [euspeclibcmpd657] | -0.376 (inactive) |
| CC(=O)Oc1ccc(/C=C/c2cc(OC(C)=O)cc(OC(C)=O)c2)cc1 [euspeclibcmpd1618] | 1.59 (inactive) |
| CC(=O)NC1CCSC1=O (centres undefined) [euspeclibcmpd1125] | 0.231 (inactive) |
| CCOP(=S)(OCC)Oc1cc(C)nc(C(C)C)n1 [euspeclibcmpd706] | -0.234 (inactive) |
| C=CCc1cc(OC)c2c(c1OC)OCO2 [euspeclibcmpd1480] | -0.404 (inactive) |
| N=c1cc[nH]cc1 [euspeclibcmpd895] | -0.471 (inactive) |
| Cc1cc(C(C#N)c2ccc(Cl)cc2)c(Cl)cc1NC(=O)c1cc(I)cc(I)c1O (centres undefined) [euspeclibcmpd694] | 9.76 (active) |
| CN(C)C1C(=O)C(C(N)=O)C(=O)[C@@]2(O)C(=O)C3C(=O)c4c(O)cccc4[C@@](C)(O)[C@H]3[C@H](O)[C@@H]12 (some centres undefined) [euspeclibcmpd225] | -0.444 (inactive) |
| CC(=O)O[C@@H]1CC[C@]2(C)C3CC[C@]4(C)C(=O)CCC4C3CC[C@H]2C1 (some centres undefined) [euspeclibcmpd1810] | 0.269 (inactive) |
| Cc1nc(=O)c(C[n+]2csc(CCO)c2C)c[nH]1 [euspeclibcmpd1800] | 0.155 (inactive) |
| CCCCCC1C(=O)O[C@H](C)C(NC(=O)c2cccc(NC=O)c2O)C(=O)O[C@@H](C)[C@@H]1OC(=O)CC(C)C (some centres undefined) [euspeclibcmpd1446] | 39.4 (active) |
| C[C@]12C=CC(=O)CC1=CCC1C2CC[C@]2(C)C(=O)CCC12 (some centres undefined) [euspeclibcmpd1581] | -0.0301 (inactive) |
| N#CC(=Cc1ccc(O)cc1)C(=O)O [euspeclibcmpd1768] | -0.146 (inactive) |
| CC[C@H](c1cccc(O)c1)[C@@H](C)CN(C)C [euspeclibcmpd2238] | -0.41 (inactive) |
| O=C1C(Cl)=C(Cl)C(=O)C(Cl)=C1Cl [euspeclibcmpd1739] | 25.8 (active) |
| C=CCN=C=S [euspeclibcmpd920] | 0.0414 (inactive) |
| Cc1ccc(/N=C/N(C)/C=N/c2ccc(C)cc2C)c(C)c1 [euspeclibcmpd739] | 0.115 (inactive) |
| CC1=C2CCC3C(CC[C@]4(C)C(=O)CCC34)[C@@]2(C)CCC1=O (some centres undefined) [euspeclibcmpd1163] | -0.15 (inactive) |
| CN[C@@H]1[C@@H](O)C(OC2[C@@H](N)C[C@@H](N)[C@H](O[C@H]3O[C@H](C(C)O)[C@@H](O)[C@H](O)[C@H]3N)[C@H]2O)OC[C@]1(C)O (some centres undefined) [euspeclibcmpd1437] | -0.354 (inactive) |
| COc1ccc2c(c1OC)C(=O)O[C@@H]2[C@H]1c2cc3c(cc2CCN1C)OCO3 [euspeclibcmpd2270] | 0.619 (inactive) |
| COc1cc([C@@H]2c3cc4c(cc3[C@H](O)[C@H]3COC(=O)C23)OCO4)cc(OC)c1OC (some centres undefined) [euspeclibcmpd2203] | 11.5 (active) |
| CN1CCc2cc3c(cc2C1O)OCO3 (centres undefined) [euspeclibcmpd1021] | 0.455 (inactive) |

| SMILES | Srxn1-GFP intensity median modified Z-score |
| --- | --- |
| COc1cc([C@@H]2c3cc4c(cc3[C@H](OC(C)=O)[C@H]3COC(=O)C23)OCO4)cc(OC)c1OC (some centres undefined) [euspeclibcmpd2106] | 13.1 (active) |
| COc1cc([C@@H]2c3cc4c(cc3[C@H](O)[C@H]3COC(=O)C23)OCO4)cc(OC)c1OC (some centres undefined) [euspeclibcmpd2060] | 27.1 (active) |
| NCc1cccnc1 [euspeclibcmpd1239] | -0.224 (inactive) |
| CC(C)[N+](C)(CCC(C(N)=O)(c1ccccc1)c1ccccc1)C(C)C [euspeclibcmpd164] | 0.396 (inactive) |
| CC(C)c1cccc(C(C)C)c1O [euspeclibcmpd699] | -0.02 (inactive) |
| C[C@]12CCC(=O)CC1=CC=C1C2CC[C@@]2(C)C1CC[C@@]2(O)CCC(=O)O (some centres undefined) [euspeclibcmpd2339] | -0.283 (inactive) |
| CCC(C(=O)[C@H](C)[C@@H](O)[C@H](C)[C@@H]1O[C@@H]([C@@H](CC)C(=O)O)CC[C@@H]1C)[C@H]1OC2(C=C[C@@H](O)[C@]3(CC[C@@](C)([C@H]4CC[C@](O)(CC)[C@H](C)O4)O3)O2)[C@H](C)C[C@@H]1C (some centres undefined) [euspeclibcmpd2084] | 6.06 (active) |
| CC(C)(C)NCC(O)c1cc(Cl)c(N)c(Cl)c1 (centres undefined) [euspeclibcmpd1154] | -0.331 (inactive) |
| CCC(N)C(O)c1ccc(O)c(O)c1 (centres undefined) [euspeclibcmpd646] | -0.33 (inactive) |
| CN1CC(CNC(=O)OCc2ccccc2)C[C@H]2c3cccc4c3c(cn4C)CC21 (some centres undefined) [euspeclibcmpd1151] | -0.466 (inactive) |
| COc1cc2c(c(OC)c1OC)-c1ccc(=O)c(O)cc1C(NC(C)=O)CC2 (centres undefined) [euspeclibcmpd2248] | -0.142 (inactive) |
| COc1cc2c(c(OC)c1OC)-c1ccc(OC)c(=O)cc1[C@@H](NC(C)=O)CC2 [euspeclibcmpd73] | 13.3 (active) |
| CNC(=O)Oc1ccc2c(c1)[C@]1(C)CCN(C)[C@@H]1N2C [euspeclibcmpd611] | 0.455 (inactive) |
| C[C@H]1C[C@@H](O)[C@]2(O)[C@@]13CC(=O)OC[C@@]2(C)[C@](C)(O)C(=O)C3 [euspeclibcmpd1475] | 0.639 (inactive) |
| COc1ccc(CN2CCNCC2)c(OC)c1OC [euspeclibcmpd1198] | 0.677 (inactive) |
| CCOC(=O)c1cncn1[C@H](C)c1ccccc1 [euspeclibcmpd826] | -0.145 (inactive) |
| O=C(O)C1[O][Sb]2[O]C(=O)C([O]2)C(C(=O)O)[O][Sb]2[O]C(=O)C1[O]2 (centres undefined) [euspeclibcmpd2437] | 3.34 (active) |
| CC(=O)OC1CN2CCC1CC2 (centres undefined) [euspeclibcmpd385] | -0.0983 (inactive) |
| O=[N+]([O-])C(Br)(CO)CO [euspeclibcmpd2257] | 6.25 (active) |
| COc1ccc(C(=O)O)cc1OC [euspeclibcmpd2003] | -0.455 (inactive) |
| C[C@]12CC[C@H](O)CC1=CCC1C2CC[C@]2(C)C(=O)CC[C@@H]12 (some centres undefined) [euspeclibcmpd1201] | -0.236 (inactive) |
| OCC(O)[C@H]1O[C@@H]2O[C@H](C(Cl)(Cl)Cl)O[C@@H]2[C@H]1O (some centres undefined) [euspeclibcmpd1184] | 0.0668 (inactive) |
